Article PMC7156710, “The Sox2 transcription factor binds RNA”

Columns and labels:
Assay in all cases: fluorescence anisotropy; 10 mM Tris-HEPES pH 7.5, 8% Ficoll, 0.05% NP-40, 135 mM KCl, 15 mM NaCl, 1 mM DTT, 0.1 mg/mL BSA; 2 nM DNA or 3 nM RNA; low values mean tight binding
Conditions in all cases: protein: recombinant; tags: N-terminal His6 and thrombin site, not removed; label: 3' fluorescein; hairpin; structured_RNA
[1] = target: Sox2-HMG (His6 retained) E78A (Homo sapiens, UniProt P48431 38-121, E78A)
Sequence of Sox2-HMG (His6 retained) E78A (P48431 other isoform, or with tags, fused parts or gaps E78A | E78A E78A): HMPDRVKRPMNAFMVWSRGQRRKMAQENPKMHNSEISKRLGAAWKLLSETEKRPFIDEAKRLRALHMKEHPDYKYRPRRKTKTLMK
Procedure, shortened: (§1)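 Dissociation constants, fit in Kaleidagraph, are reported relative to wild type as a mutant-to-wild-type ratio. They come from polarization readings on a CLARIOstar after alanine-substituted Sox2-HMG domains, made by site-directed mutagenesis and Ni-NTA purified with the His6 tag retained, were titrated against 2 nM fluorescein-labeled DNA or 3 nM fluorescein-labeled RNA. Binding took place in Tris-HEPES pH 7.5 buffer for at least 1 h, and titrations were done in triplicate with three reads each.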

[2] = target: Sox2-HMG (His6 retained) S72A (Homo sapiens, UniProt P48431 38-121, S72A)
Sequence of Sox2-HMG (His6 retained) S72A (P48431 other isoform, or with tags, fused parts or gaps S72A | S72A S72A): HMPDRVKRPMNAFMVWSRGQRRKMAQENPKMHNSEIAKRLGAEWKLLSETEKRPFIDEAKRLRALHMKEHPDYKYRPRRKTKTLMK
Procedure, shortened: as §1

[3] = target: Sox2-HMG (His6 retained) E104A (Homo sapiens, UniProt P48431 38-121, E104A)
Sequence of Sox2-HMG (His6 retained) E104A (P48431 other isoform, or with tags, fused parts or gaps E104A | E104A E104A): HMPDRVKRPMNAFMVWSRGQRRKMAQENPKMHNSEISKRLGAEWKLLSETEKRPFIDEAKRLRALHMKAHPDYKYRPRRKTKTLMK
Procedure, shortened: as §1

[4] = target: Sox2-HMG (His6 retained) K58A (Homo sapiens, UniProt P48431 38-121, K58A)
Sequence of Sox2-HMG (His6 retained) K58A (P48431 other isoform, or with tags, fused parts or gaps K58A | K58A K58A): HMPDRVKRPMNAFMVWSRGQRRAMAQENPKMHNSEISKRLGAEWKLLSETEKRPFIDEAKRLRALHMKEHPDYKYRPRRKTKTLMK
Procedure, shortened: as §1

[5] = target: Sox2-HMG (His6 retained) H67A (Homo sapiens, UniProt P48431 38-121, H67A)
Sequence of Sox2-HMG (His6 retained) H67A (P48431 other isoform, or with tags, fused parts or gaps H67A | H67A H67A): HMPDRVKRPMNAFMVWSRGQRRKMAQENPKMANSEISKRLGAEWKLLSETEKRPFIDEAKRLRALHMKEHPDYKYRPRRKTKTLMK
Procedure, shortened: as §1

[6] = target: Sox2-HMG (His6 retained) K42A (Homo sapiens, UniProt P48431 38-121, K42A)
Sequence of Sox2-HMG (His6 retained) K42A (P48431 other isoform, or with tags, fused parts or gaps K42A | K42A K42A): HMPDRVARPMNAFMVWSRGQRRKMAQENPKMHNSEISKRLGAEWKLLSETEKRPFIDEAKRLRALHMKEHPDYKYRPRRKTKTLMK
Procedure, shortened: as §1

[7] = target: Sox2-HMG (His6 retained) M45A (Homo sapiens, UniProt P48431 38-121, M45A)
Sequence of Sox2-HMG (His6 retained) M45A (P48431 other isoform, or with tags, fused parts or gaps M45A | M45A M45A): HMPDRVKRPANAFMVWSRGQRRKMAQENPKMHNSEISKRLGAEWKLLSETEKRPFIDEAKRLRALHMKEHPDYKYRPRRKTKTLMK
Procedure, shortened: as §1

[8] = target: Sox2-HMG (His6 retained) N63A (Homo sapiens, UniProt P48431 38-121, N63A)
Sequence of Sox2-HMG (His6 retained) N63A (P48431 other isoform, or with tags, fused parts or gaps N63A | N63A N63A): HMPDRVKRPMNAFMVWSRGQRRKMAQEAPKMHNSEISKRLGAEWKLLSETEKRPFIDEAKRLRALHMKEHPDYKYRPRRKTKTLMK
Procedure, shortened: as §1

[9] = target: Sox2-HMG (His6 retained) K115A (Homo sapiens, UniProt P48431 38-121, K115A)
Sequence of Sox2-HMG (His6 retained) K115A (P48431 other isoform, or with tags, fused parts or gaps K115A | K115A K115A): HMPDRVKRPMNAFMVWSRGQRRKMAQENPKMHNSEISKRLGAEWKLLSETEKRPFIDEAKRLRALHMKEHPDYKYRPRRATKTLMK
Procedure, shortened: as §1

[10] = target: Sox2-HMG (His6 retained) E70A (Homo sapiens, UniProt P48431 38-121, E70A)
Sequence of Sox2-HMG (His6 retained) E70A (P48431 other isoform, or with tags, fused parts or gaps E70A | E70A E70A): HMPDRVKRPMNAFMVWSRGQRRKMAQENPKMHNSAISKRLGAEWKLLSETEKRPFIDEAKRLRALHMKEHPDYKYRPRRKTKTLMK
Procedure, shortened: as §1

[11] = target: Sox2-HMG (His6 retained) K87A (Homo sapiens, UniProt P48431 38-121, K87A)
Sequence of Sox2-HMG (His6 retained) K87A (P48431 other isoform, or with tags, fused parts or gaps K87A | K87A K87A): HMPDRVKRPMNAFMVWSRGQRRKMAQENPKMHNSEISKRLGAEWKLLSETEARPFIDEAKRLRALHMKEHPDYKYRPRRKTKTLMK
Procedure, shortened: as §1

[12] = target: Sox2-HMG (His6 retained) W79A (Homo sapiens, UniProt P48431 38-121, W79A)
Sequence of Sox2-HMG (His6 retained) W79A (P48431 other isoform, or with tags, fused parts or gaps W79A | W79A W79A): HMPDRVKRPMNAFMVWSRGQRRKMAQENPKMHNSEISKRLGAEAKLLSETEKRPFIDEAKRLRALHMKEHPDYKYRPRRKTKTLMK
Procedure, shortened: as §1

[13] = target: Sox2-HMG (His6 retained) E62A (Homo sapiens, UniProt P48431 38-121, E62A)
Sequence of Sox2-HMG (His6 retained) E62A (P48431 other isoform, or with tags, fused parts or gaps E62A | E62A E62A): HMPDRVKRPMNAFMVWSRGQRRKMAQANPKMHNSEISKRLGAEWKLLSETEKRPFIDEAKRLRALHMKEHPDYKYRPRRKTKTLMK
Procedure, shortened: as §1

[14] = target: Sox2-HMG (His6 retained) R114A (Homo sapiens, UniProt P48431 38-121, R114A)
Sequence of Sox2-HMG (His6 retained) R114A (P48431 other isoform, or with tags, fused parts or gaps R114A | R114A R114A): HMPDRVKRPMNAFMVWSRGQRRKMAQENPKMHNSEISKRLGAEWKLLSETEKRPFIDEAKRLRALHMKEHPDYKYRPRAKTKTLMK
Procedure, shortened: as §1

[15] = target: Sox2-HMG (His6 retained) S69A (Homo sapiens, UniProt P48431 38-121, S69A)
Sequence of Sox2-HMG (His6 retained) S69A (P48431 other isoform, or with tags, fused parts or gaps S69A | S69A S69A): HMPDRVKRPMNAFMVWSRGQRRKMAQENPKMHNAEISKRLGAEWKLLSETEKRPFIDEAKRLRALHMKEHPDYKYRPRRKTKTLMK
Procedure, shortened: as §1

[16] = target: Sox2-HMG (His6 retained) R96A (Homo sapiens, UniProt P48431 38-121, R96A)
Sequence of Sox2-HMG (His6 retained) R96A (P48431 other isoform, or with tags, fused parts or gaps R96A | R96A R96A): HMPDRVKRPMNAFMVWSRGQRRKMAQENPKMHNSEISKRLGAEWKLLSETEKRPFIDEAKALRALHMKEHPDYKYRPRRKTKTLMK
Procedure, shortened: as §1

[17] = target: Sox2-HMG (His6 retained) R40A (Homo sapiens, UniProt P48431 38-121, R40A)
Sequence of Sox2-HMG (His6 retained) R40A (P48431 other isoform, or with tags, fused parts or gaps R40A | R40A R40A): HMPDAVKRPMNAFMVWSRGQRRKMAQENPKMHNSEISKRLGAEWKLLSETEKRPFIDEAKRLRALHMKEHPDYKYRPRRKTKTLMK
Procedure, shortened: as §1

[18] = target: Sox2-HMG (His6 retained) W51A (Homo sapiens, UniProt P48431 38-121, W51A)
Sequence of Sox2-HMG (His6 retained) W51A (P48431 other isoform, or with tags, fused parts or gaps W51A | W51A W51A): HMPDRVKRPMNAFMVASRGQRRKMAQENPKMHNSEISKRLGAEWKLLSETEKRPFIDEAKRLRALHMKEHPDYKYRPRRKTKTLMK
Procedure, shortened: as §1

[19] = target: Sox2-HMG (His6 retained) S83A (Homo sapiens, UniProt P48431 38-121, S83A)
Sequence of Sox2-HMG (His6 retained) S83A (P48431 other isoform, or with tags, fused parts or gaps S83A | S83A S83A): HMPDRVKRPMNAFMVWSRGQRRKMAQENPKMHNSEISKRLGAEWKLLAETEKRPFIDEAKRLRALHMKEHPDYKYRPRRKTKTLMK
Procedure, shortened: as §1

[20] = target: Sox2-HMG (His6 retained) R111A (Homo sapiens, UniProt P48431 38-121, R111A)
Sequence of Sox2-HMG (His6 retained) R111A (P48431 other isoform, or with tags, fused parts or gaps R111A | R111A R111A): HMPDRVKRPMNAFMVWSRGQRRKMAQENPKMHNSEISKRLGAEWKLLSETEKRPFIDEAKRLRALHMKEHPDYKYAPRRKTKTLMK
Procedure, shortened: as §1

[21] = target: Sox2-HMG (His6 retained) E84A (Homo sapiens, UniProt P48431 38-121, E84A)
Sequence of Sox2-HMG (His6 retained) E84A (P48431 other isoform, or with tags, fused parts or gaps E84A | E84A E84A): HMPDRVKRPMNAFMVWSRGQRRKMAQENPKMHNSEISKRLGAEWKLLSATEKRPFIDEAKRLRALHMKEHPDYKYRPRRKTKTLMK
Procedure, shortened: as §1

[22] = target: Sox2-HMG (His6 retained) K95A (Homo sapiens, UniProt P48431 38-121, K95A)
Sequence of Sox2-HMG (His6 retained) K95A (P48431 other isoform, or with tags, fused parts or gaps K95A | K95A K95A): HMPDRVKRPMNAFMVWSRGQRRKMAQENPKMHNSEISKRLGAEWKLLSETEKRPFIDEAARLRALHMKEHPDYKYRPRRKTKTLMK
Procedure, shortened: as §1

[23] = target: Sox2-HMG (His6 retained) F48A (Homo sapiens, UniProt P48431 38-121, F48A)
Sequence of Sox2-HMG (His6 retained) F48A (P48431 other isoform, or with tags, fused parts or gaps F48A | F48A F48A): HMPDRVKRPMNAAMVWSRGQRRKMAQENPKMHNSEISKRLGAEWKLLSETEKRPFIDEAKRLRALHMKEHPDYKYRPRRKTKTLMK
Procedure, shortened: as §1

[24] = target: Sox2-HMG (His6 retained) R74A (Homo sapiens, UniProt P48431 38-121, R74A)
Sequence of Sox2-HMG (His6 retained) R74A (P48431 other isoform, or with tags, fused parts or gaps R74A | R74A R74A): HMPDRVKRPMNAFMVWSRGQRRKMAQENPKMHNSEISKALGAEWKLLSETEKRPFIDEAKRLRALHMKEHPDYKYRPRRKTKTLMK
Procedure, shortened: as §1

[25] = target: Sox2-HMG (His6 retained) Q61A (Homo sapiens, UniProt P48431 38-121, Q61A)
Sequence of Sox2-HMG (His6 retained) Q61A (P48431 other isoform, or with tags, fused parts or gaps Q61A | Q61A Q61A): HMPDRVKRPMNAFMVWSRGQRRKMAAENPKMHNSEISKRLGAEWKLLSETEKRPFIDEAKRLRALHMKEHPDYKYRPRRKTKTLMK
Procedure, shortened: as §1

[26] = target: Sox2-HMG (His6 retained) R88A (Homo sapiens, UniProt P48431 38-121, R88A)
Sequence of Sox2-HMG (His6 retained) R88A (P48431 other isoform, or with tags, fused parts or gaps R88A | R88A R88A): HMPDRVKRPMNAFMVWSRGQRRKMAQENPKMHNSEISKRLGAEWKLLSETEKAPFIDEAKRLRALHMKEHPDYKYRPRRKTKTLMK
Procedure, shortened: as §1

[27] = target: Sox2-HMG (His6 retained) K73A (Homo sapiens, UniProt P48431 38-121, K73A)
Sequence of Sox2-HMG (His6 retained) K73A (P48431 other isoform, or with tags, fused parts or gaps K73A | K73A K73A): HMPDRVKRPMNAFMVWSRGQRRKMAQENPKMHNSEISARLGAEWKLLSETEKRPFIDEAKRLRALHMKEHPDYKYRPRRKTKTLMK
Procedure, shortened: as §1

[28] = target: Sox2-HMG (His6 retained) E86A (Homo sapiens, UniProt P48431 38-121, E86A)
Sequence of Sox2-HMG (His6 retained) E86A (P48431 other isoform, or with tags, fused parts or gaps E86A | E86A E86A): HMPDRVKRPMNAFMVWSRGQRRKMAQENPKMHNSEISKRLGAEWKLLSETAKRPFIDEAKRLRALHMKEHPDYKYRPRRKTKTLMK
Procedure, shortened: as §1

[29] = target: Sox2-HMG (His6 retained) R53A (Homo sapiens, UniProt P48431 38-121, R53A)
Sequence of Sox2-HMG (His6 retained) R53A (P48431 other isoform, or with tags, fused parts or gaps R53A | R53A R53A): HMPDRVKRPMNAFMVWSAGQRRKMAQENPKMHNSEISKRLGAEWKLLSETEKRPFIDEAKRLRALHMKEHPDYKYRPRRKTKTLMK
Procedure, shortened: as §1

[30] = target: Sox2-HMG (His6 retained) R113A (Homo sapiens, UniProt P48431 38-121, R113A)
Sequence of Sox2-HMG (His6 retained) R113A (P48431 other isoform, or with tags, fused parts or gaps R113A | R113A R113A): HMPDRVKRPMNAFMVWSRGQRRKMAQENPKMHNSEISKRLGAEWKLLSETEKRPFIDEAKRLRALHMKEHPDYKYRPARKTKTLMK
Procedure, shortened: as §1

[31] = target: Sox2-HMG (His6 retained) T85A (Homo sapiens, UniProt P48431 38-121, T85A)
Sequence of Sox2-HMG (His6 retained) T85A (P48431 other isoform, or with tags, fused parts or gaps T85A | T85A T85A): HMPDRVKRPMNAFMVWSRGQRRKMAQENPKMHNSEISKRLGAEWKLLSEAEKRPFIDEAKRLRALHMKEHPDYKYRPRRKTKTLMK
Procedure, shortened: as §1

[32] = target: Sox2-HMG (His6 retained) M49A (Homo sapiens, UniProt P48431 38-121, M49A)
Sequence of Sox2-HMG (His6 retained) M49A (P48431 other isoform, or with tags, fused parts or gaps M49A | M49A M49A): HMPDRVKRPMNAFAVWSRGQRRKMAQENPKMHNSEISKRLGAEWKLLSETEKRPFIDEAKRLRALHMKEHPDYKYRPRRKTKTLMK
Procedure, shortened: as §1

[33] = target: Sox2-HMG (His6 retained) R56A (Homo sapiens, UniProt P48431 38-121, R56A)
Sequence of Sox2-HMG (His6 retained) R56A (P48431 other isoform, or with tags, fused parts or gaps R56A | R56A R56A): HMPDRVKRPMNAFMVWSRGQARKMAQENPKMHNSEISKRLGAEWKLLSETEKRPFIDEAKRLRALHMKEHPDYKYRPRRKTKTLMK
Procedure, shortened: as §1

[34] = target: Sox2-HMG (His6 retained) K80A (Homo sapiens, UniProt P48431 38-121, K80A)
Sequence of Sox2-HMG (His6 retained) K80A (P48431 other isoform, or with tags, fused parts or gaps K80A | K80A K80A): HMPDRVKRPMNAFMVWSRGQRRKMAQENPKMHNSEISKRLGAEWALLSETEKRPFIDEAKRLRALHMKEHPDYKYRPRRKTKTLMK
Procedure, shortened: as §1

[35] = target: Sox2-HMG (His6 retained) Y110A (Homo sapiens, UniProt P48431 38-121, Y110A)
Sequence of Sox2-HMG (His6 retained) Y110A (P48431 other isoform, or with tags, fused parts or gaps Y110A | Y110A Y110A): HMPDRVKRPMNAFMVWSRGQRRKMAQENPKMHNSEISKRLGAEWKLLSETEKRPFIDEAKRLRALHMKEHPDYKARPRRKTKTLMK
Procedure, shortened: as §1

[36] = target: Sox2-HMG (His6 retained) K103A (Homo sapiens, UniProt P48431 38-121, K103A)
Sequence of Sox2-HMG (His6 retained) K103A (P48431 other isoform, or with tags, fused parts or gaps K103A | K103A K103A): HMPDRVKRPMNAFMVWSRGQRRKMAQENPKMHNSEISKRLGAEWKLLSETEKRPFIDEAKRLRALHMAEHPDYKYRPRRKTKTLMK
Procedure, shortened: as §1

[37] = target: Sox2-HMG (His6 retained) K109A (Homo sapiens, UniProt P48431 38-121, K109A)
Procedure, shortened: as §1

[38] = target: Sox2-HMG (His6 retained) R43A (Homo sapiens, UniProt P48431 38-121, R43A)
Sequence of Sox2-HMG (His6 retained) R43A (P48431 other isoform, or with tags, fused parts or gaps R43A | R43A R43A): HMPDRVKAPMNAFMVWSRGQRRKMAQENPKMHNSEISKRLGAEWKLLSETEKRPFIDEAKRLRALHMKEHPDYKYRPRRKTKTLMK
Procedure, shortened: as §1

[39] = target: Sox2-HMG (His6 retained) R57A (Homo sapiens, UniProt P48431 38-121, R57A)
Sequence of Sox2-HMG (His6 retained) R57A (P48431 other isoform, or with tags, fused parts or gaps R57A | R57A R57A): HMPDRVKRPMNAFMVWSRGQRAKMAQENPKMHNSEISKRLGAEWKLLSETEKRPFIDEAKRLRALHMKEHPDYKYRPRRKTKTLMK
Procedure, shortened: as §1

[40] = target: Sox2-HMG (His6 retained) R98A (Homo sapiens, UniProt P48431 38-121, R98A)
Procedure, shortened: as §1

[41] = target: Sox2-HMG (His6 retained) N68A (Homo sapiens, UniProt P48431 38-121, N68A)
Sequence of Sox2-HMG (His6 retained) N68A (P48431 other isoform, or with tags, fused parts or gaps N68A | N68A N68A): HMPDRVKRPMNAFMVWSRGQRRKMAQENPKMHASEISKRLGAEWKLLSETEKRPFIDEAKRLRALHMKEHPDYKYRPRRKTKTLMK
Procedure, shortened: as §1

[42] = target: Sox2-HMG (His6 retained) P112A (Homo sapiens, UniProt P48431 38-121, P112A)
Sequence of Sox2-HMG (His6 retained) P112A (P48431 other isoform, or with tags, fused parts or gaps P112A | P112A P112A): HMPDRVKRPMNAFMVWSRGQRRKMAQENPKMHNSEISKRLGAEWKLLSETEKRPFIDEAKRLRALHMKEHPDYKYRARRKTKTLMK
Procedure, shortened: as §1

[43] = target: Sox2-HMG (His6 retained) N46A (Homo sapiens, UniProt P48431 38-121, N46A)
Sequence of Sox2-HMG (His6 retained) N46A (P48431 other isoform, or with tags, fused parts or gaps N46A | N46A N46A): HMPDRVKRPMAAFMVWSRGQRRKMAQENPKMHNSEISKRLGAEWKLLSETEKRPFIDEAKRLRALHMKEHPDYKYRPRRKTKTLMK
Procedure, shortened: as §1

[44] = target: Sox2-HMG (His6 retained) K65A (Homo sapiens, UniProt P48431 38-121, K65A)
Sequence of Sox2-HMG (His6 retained) K65A (P48431 other isoform, or with tags, fused parts or gaps K65A | K65A K65A): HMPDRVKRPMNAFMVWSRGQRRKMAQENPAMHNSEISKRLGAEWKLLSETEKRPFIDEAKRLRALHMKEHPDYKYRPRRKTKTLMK
Procedure, shortened: as §1

[45] = target: Sox2-HMG (His6 retained) H101A (Homo sapiens, UniProt P48431 38-121, H101A)
Sequence of Sox2-HMG (His6 retained) H101A (P48431 other isoform, or with tags, fused parts or gaps H101A | H101A H101A): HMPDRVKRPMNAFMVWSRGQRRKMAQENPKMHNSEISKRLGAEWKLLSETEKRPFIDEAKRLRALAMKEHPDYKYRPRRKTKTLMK
Procedure, shortened: as §1

[46] = target: Sox2-HMG (His6 retained) P64A (Homo sapiens, UniProt P48431 38-121, P64A)
Sequence of Sox2-HMG (His6 retained) P64A (P48431 other isoform, or with tags, fused parts or gaps P64A | P64A P64A): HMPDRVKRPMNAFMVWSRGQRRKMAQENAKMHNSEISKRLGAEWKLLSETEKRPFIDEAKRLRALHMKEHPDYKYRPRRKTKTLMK
Procedure, shortened: as §1

[47] = target: Sox2-HMG (His6 retained) M66A (Homo sapiens, UniProt P48431 38-121, M66A)
Sequence of Sox2-HMG (His6 retained) M66A (P48431 other isoform, or with tags, fused parts or gaps M66A | M66A M66A): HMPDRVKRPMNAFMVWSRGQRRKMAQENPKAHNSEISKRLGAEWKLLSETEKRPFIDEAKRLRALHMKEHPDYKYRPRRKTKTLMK
Procedure, shortened: as §1

[48] = target: Sox2-HMG (His6 retained) H105A (Homo sapiens, UniProt P48431 38-121, H105A)
Sequence of Sox2-HMG (His6 retained) H105A (P48431 other isoform, or with tags, fused parts or gaps H105A | H105A H105A): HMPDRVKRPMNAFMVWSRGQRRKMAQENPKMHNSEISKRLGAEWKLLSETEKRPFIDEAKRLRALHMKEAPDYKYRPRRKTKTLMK
Procedure, shortened: as §1

GGUCUUAAGGUGCGGGCGAAAGUCUGUACCUCUGGGACC
binding signal [1]: 0.9 ± 0.5 Kd(mutant)/Kd(WT)
binding signal [2]: 1 ± 0.6 Kd(mutant)/Kd(WT)
binding signal [3]: 1 ± 0.5 Kd(mutant)/Kd(WT)
binding signal [4]: 0.8 ± 0.4 Kd(mutant)/Kd(WT)
binding signal [5]: 3.7 ± 1.7 Kd(mutant)/Kd(WT)
binding signal [6]: 7.9 ± 2.7 Kd(mutant)/Kd(WT)
binding signal [7]: 0.9 ± 0.5 Kd(mutant)/Kd(WT)
binding signal [8]: 1.3 ± 0.2 Kd(mutant)/Kd(WT)
binding signal [9]: 3.6 ± 1.4 Kd(mutant)/Kd(WT)
binding signal [10]: 1.2 ± 0.4 Kd(mutant)/Kd(WT)
binding signal [11]: 4.1 ± 1.4 Kd(mutant)/Kd(WT)
binding signal [12]: 50 ± 19 Kd(mutant)/Kd(WT)
binding signal [13]: 1.6 ± 0.8 Kd(mutant)/Kd(WT)
binding signal [14]: 9.2 ± 2.3 Kd(mutant)/Kd(WT)
binding signal [15]: 1.6 ± 0.5 Kd(mutant)/Kd(WT)
binding signal [16]: 0.8 ± 0.3 Kd(mutant)/Kd(WT)
binding signal [17]: 2.7 ± 0.3 Kd(mutant)/Kd(WT)
binding signal [18]: 78 ± 13 Kd(mutant)/Kd(WT)
binding signal [19]: 1.8 ± 0.6 Kd(mutant)/Kd(WT)
binding signal [20]: 2.2 ± 1.2 Kd(mutant)/Kd(WT)
binding signal [21]: 0.9 ± 0.5 Kd(mutant)/Kd(WT)
binding signal [22]: 3.2 ± 1.2 Kd(mutant)/Kd(WT)
binding signal [23]: 16 ± 2 Kd(mutant)/Kd(WT)
binding signal [24]: 0.9 ± 0.5 Kd(mutant)/Kd(WT)
binding signal [25]: 0.8 ± 0.5 Kd(mutant)/Kd(WT)
binding signal [26]: 0.7 ± 0.2 Kd(mutant)/Kd(WT)
binding signal [27]: 6.9 ± 0.2 Kd(mutant)/Kd(WT)
binding signal [28]: 0.9 ± 0.6 Kd(mutant)/Kd(WT)
binding signal [29]: 1.7 ± 0.6 Kd(mutant)/Kd(WT)
binding signal [30]: 3.1 ± 1.3 Kd(mutant)/Kd(WT)
binding signal [31]: 0.9 ± 0.3 Kd(mutant)/Kd(WT)
binding signal [32]: 0.7 ± 0.4 Kd(mutant)/Kd(WT)
binding signal [33]: 3 ± 0.3 Kd(mutant)/Kd(WT)
binding signal [34]: 40 ± 15 Kd(mutant)/Kd(WT)
binding signal [35]: 1.7 ± 0.6 Kd(mutant)/Kd(WT)
binding signal [36]: 2.5 ± 1.1 Kd(mutant)/Kd(WT)
binding signal [37]: 7.4 ± 2.5 Kd(mutant)/Kd(WT)
binding signal [38]: 2.8 ± 0.6 Kd(mutant)/Kd(WT)
binding signal [39]: 1.3 ± 0.5 Kd(mutant)/Kd(WT)
binding signal [40]: 5.5 ± 1.9 Kd(mutant)/Kd(WT)
binding signal [41]: 1 ± 0.1 Kd(mutant)/Kd(WT)
binding signal [42]: 1.8 ± 0.8 Kd(mutant)/Kd(WT)
binding signal [43]: 3.5 ± 1.1 Kd(mutant)/Kd(WT)
binding signal [44]: 2.6 ± 0.7 Kd(mutant)/Kd(WT)
binding signal [45]: 2.2 ± 0.9 Kd(mutant)/Kd(WT)
binding signal [46]: 2 ± 0.7 Kd(mutant)/Kd(WT)
binding signal [47]: 1.3 ± 0.5 Kd(mutant)/Kd(WT)
binding signal [48]: 2 ± 1 Kd(mutant)/Kd(WT)
